HP1b chromo inh = HP1-beta chromodomain-methylated histone interaction inhibition; AID 540317; P83916; Potency, µM (highest dose often 114 µM), for the others: at the top dose activity change, negative = inhibition, hits mostly inhibitors; AlphaScreen HP1-beta / biotin-H3K9me3 peptide binding; 0.56% of 390,000 active; also: nearly all actives have a fitted effect of over 70% in size
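Compound inhibition of the preformed complex between 50 nM HP1-beta and 50 nM biotinylated H3K9me3 peptide was read by AlphaScreen. Buffer was PBS pH 7.4 with 0.01% Tween-20. Incubations ran 30 min at room temperature, with 10 ug/mL donor/acceptor beads.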
G9a block = inhibitors of human histone lysine methyltransferase G9a | Q96KQ7 | G9a H3K9 monomethylation, AlphaScreen, 2 h | Potency, µM (titrated, usually from 102 µM), for inactives: top-dose activity, negative = inhibition, usual class: inhibitors | 8.8% of 350,000 active | AID 504332; also: % is scaled to controls: 0 for no effect and ±100 for the full control effect; nearly all actives have a fitted effect of over 75% in size
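Step 1: enzyme (final 20 nM) with compound, 15 min RT. Step 2: substrate peptide 500 nM and SAM 20 uM, 2 h RT. Step 3: anti-H3K9me1 antibody and AlphaScreen beads, 10 min, then plate read.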
L3MBTL1 inh = blocks human L3MBTL1. AlphaScreen L3MBTL1–H3K9me1 peptide binding. Potency, µM (series often up to 57.1 µM), for inactives: top-dose activity, negative = inhibition, hits mostly inhibitors. 0.66% of 230,000 active. AID 485360; also: % is scaled to controls: 0 for no effect and ±100 for the full control effect; nearly all actives have a fitted effect of over 60% in size
Target sequence (Q9Y468 whole entry, looked up): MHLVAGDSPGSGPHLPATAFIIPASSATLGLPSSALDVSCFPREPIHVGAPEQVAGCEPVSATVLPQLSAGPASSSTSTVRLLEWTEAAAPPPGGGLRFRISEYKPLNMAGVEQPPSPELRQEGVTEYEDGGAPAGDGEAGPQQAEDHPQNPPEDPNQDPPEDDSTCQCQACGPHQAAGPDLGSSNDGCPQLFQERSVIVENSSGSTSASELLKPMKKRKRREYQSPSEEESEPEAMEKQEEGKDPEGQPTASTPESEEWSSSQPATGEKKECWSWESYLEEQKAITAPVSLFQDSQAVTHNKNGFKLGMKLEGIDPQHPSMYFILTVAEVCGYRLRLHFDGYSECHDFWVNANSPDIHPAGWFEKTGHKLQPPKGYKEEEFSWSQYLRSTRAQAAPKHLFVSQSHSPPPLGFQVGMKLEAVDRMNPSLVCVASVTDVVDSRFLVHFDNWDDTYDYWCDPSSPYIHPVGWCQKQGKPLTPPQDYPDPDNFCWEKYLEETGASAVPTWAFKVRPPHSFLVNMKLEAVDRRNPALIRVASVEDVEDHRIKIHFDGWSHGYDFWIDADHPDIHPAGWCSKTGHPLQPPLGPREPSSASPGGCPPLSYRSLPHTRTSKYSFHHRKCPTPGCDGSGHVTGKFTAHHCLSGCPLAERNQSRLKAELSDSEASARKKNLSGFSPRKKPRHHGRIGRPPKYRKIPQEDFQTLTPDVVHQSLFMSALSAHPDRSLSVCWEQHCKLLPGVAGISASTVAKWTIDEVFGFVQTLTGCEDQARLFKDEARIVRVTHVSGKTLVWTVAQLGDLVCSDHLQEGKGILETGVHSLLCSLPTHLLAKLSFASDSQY
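L3MBTL1 50 nM + b-AHA-H3(1-15)K9me1 75 nM, 30 min RT; compound added, 30 min RT; streptavidin donor/Ni-chelate acceptor beads 10 ug/mL each final, 30 min RT dark; AlphaScreen read.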
JMJD2A Tudor inh = blocks the human JMJD2A Tudor domain; O75164; AlphaScreen JMJD2A-Tudor / H3K4me3 peptide binding; Potency, µM (titrated, usually from 114 µM), inactives show at the highest dose activity change, negative = inhibition, usual class: inhibitors; 4.4% of 390,000 active; also: % is scaled to controls: 0 for no effect and ±100 for the full control effect; nearly all actives have a fitted effect of over 50% in size
BAZ2B block = inhibitors of human BAZ2B bromodomain; Q9UIF8; AlphaScreen BAZ2B-H3K14Ac peptide displacement; Potency, µM (top dose mostly 114 µM), without a hit: top-dose activity change, negative = inhibition, hits mostly inhibitors; 4.4% of 360,000 active; AID 504333; also: % is scaled to controls: 0 for no effect and ±100 for the full control effect; nearly all actives have a fitted effect of over 60% in size
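AlphaScreen displacement of biotin-H3(5-23)K14Ac peptide (50 nM final) from BAZ2B (50 nM final) in PBS pH 7.4, 0.01% Tween-20; complex preformed 30 min RT, then compounds (top 110 uM) 30 min RT, beads 20 min dark.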
* marks the source's active call; other numbers are inactive results; ? = inconclusive; . = no result shown; [ ] = dose if it differs, or a comment. Only some compounds are listed: those with a hit (about 11% of all), similar ones and a draw of the others. Calls follow the shape of the dose curve; as a rule, active = well fitted inhibition curve with a large enough effect; inconclusive = small, poorly fitted or top-dose-only effect; inactive = no such curve, though single readings can be large or run the other way. Potency is read from the fitted curve at half-maximal effect.

SMILES | HP1b chromo inh | G9a block | L3MBTL1 inh | JMJD2A Tudor inh | BAZ2B block
COc1ccccc1N1CCN(C(=O)CSc2nnc(NC(=O)c3ccco3)s2)CC1 | 15% | 50µM* | 3% | -3% | -5%
CCOCCOC(=O)C1=C(C)Nc2ccc(C)cc2S1 | -43% | 16µM* | 0% | 14µM* | ?
COc1ccc(C)cc1N(CC(=O)Nc1ccc(S(=O)(=O)N2CCCC2)cc1)S(C)(=O)=O | 9% | 22%[0.501 µM] | . | ? | -10%
Cc1cc(=O)c2c(C)ccc(C)c2[nH]1 | 23% | 25% | . | -11% | -3%
CCN(CC)c1ccc(C2Nc3ccccc3-c3cc(C)nn32)cc1 (stereo not given) | ? | 22µM* | . | 50µM* | ?
Cc1ccc(-c2nc(NC(=O)CSc3nc(C)nc4sc5c(c34)CCCC5)ns2)cc1 | 21% | -8%[59 µM] | . | -15% | 2%
C/C(=N/O)c1ccccn1 | 20% | -3% | 5% | ? | 10µM*
COc1cc2c(cc1OC)C(/C(C#N)=N\O)=NC(C)(C)C2 | 11% | 11µM* | 6% | -16% | -2%
O=C(O)CC1Sc2nnc(COc3ccc(Cl)cc3)n2N=C1c1ccccc1 (stereo not given) | 6% | 25µM* | . | -12% | -11%
Cc1ccc(C)c2[nH]c(=O)c(CN(Cc3cccs3)C(=S)NCc3ccco3)cc12 | 0% | 0%[59 µM] | -10% | -23% | -1%
Clc1ccc(-c2nnc(-c3ccco3)nc2N2CCCCC2)cc1 | -18% | 10µM* | -22% | 45µM* | 50µM*
O=C(CSc1cccc[n+]1[O-])Nc1ccc(N2CCOCC2)cc1 | . | 56µM* | -29% | . | -21%
COC(=O)c1ccc(C2/C(=C(\O)c3ccc4c(c3)OCCO4)C(=O)C(=O)N2c2nnc(C)s2)cc1 (stereo not given) | 66% | 45µM* | . | -29% | -38%
Cn1c(-c2sc3cc(C(F)(F)F)cnc3c2-c2cccnc2)n[nH]c1=S | -13% | 3.5µM* | . | -27%[11.4 µM] | -9%
COc1ccc(CCCC(=O)Nc2cc(C)ccc2OC)cc1 | 60% | 79µM* | . | 12% | 6%
CCC(C)NC(=O)CSc1nc2cc3c(cc2c(=O)n1CCCC(=O)NCc1ccc2c(c1)OCO2)OCO3 (stereo not given) | 8% | 5%[59 µM] | . | -10% | -2%
COc1ccc(C(=O)Nc2c(N)nc(SCC(=O)Nc3ccc(NC(C)=O)cc3)[nH]c2=O)cc1 | 11% | 46%[12.7 µM] | . | -6% | 0%
O=C(N/N=C/c1sc(N2CCOCC2)nc1-c1ccccc1)c1ccccc1Cl | -8% | 35%[59 µM] | 15% | -16%[11.4 µM] | 3%
Clc1ccc(OCCCCCN2CCCC2)c(Br)c1 | ? | ? | -10% | 2µM* | 79µM*
Cc1ccc(OCCN2CCN(c3nc(NCc4ccco4)c4ccccc4n3)CC2)cc1 | -34% | ? | -10% | 56µM* | ?
COc1cc(/C=C2\SC(=Nc3ccccc3)N(CCc3c[nH]c4ccccc34)C2=O)ccc1OC(C)C(=O)O (stereo not given) | ? | 6.3µM* | -5% | 56µM* | 45µM*
CC(=NNC(=S)N1CCN(c2ccccn2)CC1)c1ccccn1 | ? | . | . | 56µM* | .
COc1ccc2oc(=O)cc(CN3CCN(c4ccccc4OC)CC3)c2c1 | -1% | -26%[59 µM] | . | -31% | -2%
O=[N+]([O-])c1cnc(Sc2ccncn2)s1 | -2% | 10µM* | 6% | -22% | -20%
COc1ccc2[nH]c(CN3CCC(n4nccc4NC(=O)C4CC4)CC3)c(C)c2c1 | -6% | -1% | . | -28% | -27%
SMILES | HP1b chromo inh | G9a block | L3MBTL1 inh | JMJD2A Tudor inh | BAZ2B block
COc1ccc(NC(=O)N2CCC3(CC2)CCN(C(=O)c2cnccn2)CC3)cc1 | . | 3%[12.7 µM] | . | . | .
C[C@H](NC(=O)OC(C)(C)C)c1nnc(SCc2ccc(Cl)cc2Cl)o1 | 35% | 0%[59 µM] | . | 19% | 0%
Cc1ccccc1OCC(=O)Nc1ccccc1OCc1cc(=O)n2ccccc2n1 | 32%[57 µM] | 1%[59 µM] | . | 1% | 8%
CCOc1ccc(CC(=O)Nc2nnc3n2CCS3)cc1 | -2%[57 µM] | 29%[59 µM] | . | 56µM* | 11%
N#CCCN1CCN(S(=O)(=O)c2ccc(C#N)cc2)CC1 | 16% | -20% | 1% | -5% | 3%
COc1ccccc1-n1cnnc1SCC(=O)Nc1nc(C)c(Cl)cc1Cl | 25% | -5%[59 µM] | 10% | -11% | 6%
COc1cccc(C(=O)c2c[nH]c(C(=O)NCCCN3CCOCC3)c2)c1 | 68% | -21% | -14% | -11% | -7%
COCC(C)NC(=O)Cn1c(SCc2ccccc2)nc2ccccc21 (stereo not given) | 10%[57 µM] | 45µM* | . | -10%[57.1 µM] | 12%
NC(=O)C12CCCC(Br)(CCC1)C2 | 22% | -3% | -2% | -15% | -15%
CCOC(=O)c1c(NC(=O)c2ccoc2C)sc(C(=O)N(C)C)c1C | -8% | 32µM* | . | ? | 8%
COc1ccc(-c2csc3ncnc(Nc4ccc(OC)c(OC)c4)c23)cc1 | -1% | 5%[59 µM] | . | ? | -31%
O=C(N/N=C/c1coc2ccccc2c1=O)c1cc(Br)c(O)c(Br)c1 | 23% | 50µM* | . | -33% | -39%
O=C(COc1ccc(Cl)cc1)NCc1nnc(SCC(=O)Nc2ccc3c(c2)OCCO3)o1 | ? | 19%[59 µM] | 7% | 79µM* | 6%
COc1cccc(Cn2c(=O)n(-c3ccc(C)c(F)c3)c(=O)c3sc4ccccc4c32)c1 | 32% | 4%[59 µM] | . | 5% | 1%
COC(=O)c1cc(C(=O)OCC(=O)c2ccc[nH]2)cc([N+](=O)[O-])c1 | 9% | ? | -5% | -25% | -7%
CCc1ccc(-n2c(=O)c3ccccc3n3c(=S)[nH]nc23)cc1 | 4% | 1.4µM* | . | 4.5µM* | -2%
Cc1ccc(CNC(=O)c2ccc(CSCc3ccc(Cl)cc3)o2)cc1 | 90% | -3%[59 µM] | . | -2% | 15%
C/C(=C\C(=O)c1ccccc1)Nc1ccc(N2CCOCC2)cc1 | 23% | 79µM* | . | -27% | -1%
Cc1cc(C)cc(NC(=O)Cn2c3ncccc3c(=O)n2-c2ccc(C)c(C)c2)c1 | 59% | 26%[59 µM] | . | 29% | 14%
CC[C@]12C(=O)N(C)C[C@H]([C@@H]3C(=O)N(C)C(=O)[C@@H]31)N2C(=O)c1ccc(Cl)cc1 | 29% | . | . | -17% | .
Cc1ccc(S(=O)(=O)SC/C=C/CSS(=O)(=O)c2ccc(C)cc2)cc1 | ? | . | . | 3.2µM* | .
S=c1[nH]nc(C2CC2c2ccc(Cl)cc2)n1-c1ccc(Cl)cc1 (stereo not given) | -21% | ? | -12% | ? | ?
c1nc(N2CCC(N3CCCC3)CC2)c2cc(-c3ccc4c(c3)OCO4)ccc2n1 | . | . | . | -13% | .

Assay outcomes: PubChem, National Center for Advancing Translational Sciences (NCATS)
